Measured values published in PubChem BioAssay (EPA / NIEHS).
Active and inactive are the calls of the source. Rule for the calls: active = hit-call score of the fitted dose curve at least 0.9, where 1 is the maximum; inactive = score below 0.9.

What was measured:
Conditions in all cases: mRNA level, 48 h; actives raise or lower the signal
[1] = read-out: MicroRNA 122 (MIR122), gene 406906; experiment: LTEA_HepaRG_MIR122: Life Technologies and Expression Analysis (LTEA) Assay for MicroRNA 122 (MIR122) using HepaRG (AID 2283516); note: the transcript read is the microRNA miR-122
Procedure, shortened: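 Differentiated human HepaRG cells in serum-free induction medium exposed 48 h to 8 half-log concentrations from 100 uM in 0.5% DMSO, duplicate. MIR122 quantified by Fluidigm TaqMan qRT-PCR, normalised to ACTB, GAPDH, POLR2A; fold change fitted bidirectionally versus DMSO.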

[2] = read-out: matrix metalloproteinase-10 (MMP10), MMP10 (gene 4319); experiment: LTEA_HepaRG_MMP10: Life Technologies and Expression Analysis (LTEA) Assay for matrix metalloproteinase-10 (MMP10) using HepaRG (AID 2283517)
Procedure, shortened: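 HepaRG, collagen I, ~100,000 cells/well; serum-free induction medium; 48 h exposure, duplicate, 8-pt half-log to 100 uM, 0.5% DMSO. Readout: TaqMan qRT-PCR, normalized to ACTB/GAPDH/POLR2A; bidirectional fit vs DMSO.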

MYC, MYC (gene 4609) = experiment: LTEA_HepaRG_MYC: Life Technologies and Expression Analysis (LTEA) Assay for MYC using HepaRG (AID 2283518)
Procedure, shortened: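 Differentiated HepaRG cells exposed 48 h in serum-free induction medium to 8 concentrations (top 100 uM, half-log steps; 0.5% DMSO), duplicate. MYC mRNA measured by Fluidigm qRT-PCR, normalized to ACTB, GAPDH, POLR2A; bidirectional fit versus DMSO.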

[3] = read-out: matrix metalloproteinase-3 (MMP3), MMP3 (gene 4314); experiment: LTEA_HepaRG_MMP3: Life Technologies and Expression Analysis (LTEA) Assay for matrix metalloproteinase-3 (MMP3) using HepaRG (AID 2283519)
Procedure, shortened: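 Differentiated human HepaRG cells, plated 48 h on collagen I, were exposed in duplicate for 48 h in serum-free induction medium to eight half-log concentrations up to 100 uM in 0.5% DMSO. MMP3 mRNA was quantified by TaqMan qRT-PCR, normalised to ACTB, GAPDH and POLR2A.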

[4] = read-out: Paternally Expressed 10 (PEG10), PEG10 (gene 23089); experiment: LTEA_HepaRG_PEG10: Life Technologies and Expression Analysis (LTEA) Assay for Paternally Expressed 10 (PEG10) using HepaRG (AID 2283520)
Procedure, shortened: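 Differentiated HepaRG cells exposed 48 h in serum-free induction medium to eight half-log concentrations topping at 100 uM, 0.5% DMSO, in duplicate. PEG10 mRNA quantified by TaqMan qRT-PCR, normalized to ACTB, GAPDH and POLR2A; bidirectional fit versus DMSO.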

[5] = read-out: Nuclear factor NF-kappa-B p105 subunit (Homo sapiens) (UniProt P19838); experiment: LTEA_HepaRG_NFKB1: Life Technologies and Expression Analysis (LTEA) Assay for Nuclear Factor Kappa B Subunit 1 (NFKB1) using HepaRG (AID 2283521)
Procedure, shortened: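 Differentiated human HepaRG cells in serum-free induction medium with 0.5% DMSO were exposed for 48 h to eight half-log concentrations, top 100 uM, in duplicate. NFKB1 mRNA measured by Fluidigm TaqMan qRT-PCR, normalised to ACTB, GAPDH and POLR2A; bidirectional fit versus DMSO.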

[6] = read-out: Protein phosphatase 2A (PPP2R4), PTPA (gene 5524); experiment: LTEA_HepaRG_PPP2R4: Life Technologies and Expression Analysis (LTEA) Assay for Protein phosphatase 2A (PPP2R4) using HepaRG (AID 2283522)
Procedure, shortened: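 Differentiated human HepaRG cells in serum-free induction medium were exposed 48 h to 8 concentrations (top 100 µM, half-log steps, duplicate) in 0.5% DMSO. PPP2R4 mRNA was measured by TaqMan qRT-PCR, normalised to ACTB, GAPDH and POLR2A, and fitted bidirectionally versus DMSO.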

[7] = read-out: Phosphatase and tensin (PTEN), PTEN (gene 5728); experiment: LTEA_HepaRG_PTEN: Life Technologies and Expression Analysis (LTEA) Assay for Phosphatase and tensin (PTEN) using HepaRG (AID 2283523)
Procedure, shortened: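 Differentiated human HepaRG cells, plated 48 h then switched to serum-free induction medium, were exposed in duplicate for 48 h to eight half-log concentrations up to 100 uM in 0.5% DMSO. PTEN mRNA measured by TaqMan qRT-PCR, normalized to ACTB/GAPDH/POLR2A, bidirectional fit versus DMSO.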

[8] = read-out: solute carrier (SLC22A1), SLC22A1 (gene 6580); experiment: LTEA_HepaRG_SLC22A1: Life Technologies and Expression Analysis (LTEA) Assay for solute carrier (SLC22A1) using HepaRG (AID 2283524)
Procedure, shortened: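 Human HepaRG cells were plated 48 h, switched to serum-free induction medium, then exposed in duplicate for 48 h to 8-point half-log series from 100 uM in 0.5% DMSO. SLC22A1 mRNA measured by qRT-PCR, normalized to ACTB/GAPDH/POLR2A, fitted bidirectionally versus DMSO.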

[9] = read-out: Pyruvate Dehydrogenase Kinase 4 (PDK4), PDK4 (gene 5166); experiment: LTEA_HepaRG_PDK4: Life Technologies and Expression Analysis (LTEA) Assay for Pyruvate Dehydrogenase Kinase 4 (PDK4) using HepaRG (AID 2283525)
Procedure, shortened: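 Differentiated human HepaRG cells, pre-cultured 48 h, were exposed in duplicate for 48 h in serum-free induction medium to eight half-log concentrations up to 100 uM in 0.5% DMSO. PDK4 mRNA was quantified by qRT-PCR, normalized to ACTB, GAPDH and POLR2A, bidirectional fitting versus DMSO.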

[10] = read-out: NAD(P)H dehydrogenase [quinone] 1 (NQO1), NQO1 (gene 1728); experiment: LTEA_HepaRG_NQO1: Life Technologies and Expression Analysis (LTEA) Assay for NAD(P)H dehydrogenase [quinone] 1 (NQO1) using HepaRG (AID 2283526)
Procedure, shortened: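 Differentiated human HepaRG cells in serum-free induction medium, dosed in duplicate for 48 h at 8 half-log concentrations up to 100 uM in 0.5% DMSO. NQO1 mRNA by qRT-PCR normalized to ACTB, GAPDH, POLR2A; bidirectional fit versus DMSO baseline.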

[11] = read-out: Nuclear factor erythroid 2-related factor 2 (Homo sapiens) (UniProt Q16236); experiment: LTEA_HepaRG_NFE2L2: Life Technologies and Expression Analysis (LTEA) Assay for Nuclear factor erythroid 2-related factor 2 (NFE2L2) Transcription Factor using HepaRG (AID 2283527)
Procedure, shortened: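 Differentiated human HepaRG cells in serum-free induction medium were exposed for 48 h to eight concentrations (top 100 uM, half-log dilutions, 0.5% DMSO), in duplicate. NFE2L2 mRNA was quantified by TaqMan qRT-PCR, normalized to ACTB, GAPDH and POLR2A, with bidirectional fitting versus DMSO.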

[12] = read-out: succinate dehydrogenase complex iron sulfur subunit B (SDHB), SDHB (gene 6390); experiment: LTEA_HepaRG_SDHB: Life Technologies and Expression Analysis (LTEA) Assay for succinate dehydrogenase complex iron sulfur subunit B (SDHB) using HepaRG (AID 2283528)
Procedure, shortened: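 HepaRG cells (~100,000/well, plated 48 h) exposed in duplicate for 48 h in serum-free induction medium to 8-point half-log series from 100 uM in 0.5% DMSO; mRNA by qRT-PCR normalised to ACTB, GAPDH, POLR2A; bidirectional fit versus DMSO.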

[13] = read-out: Signal transducer and activator of transcription 3 (Homo sapiens) (UniProt P40763); experiment: LTEA_HepaRG_STAT3: Life Technologies and Expression Analysis (LTEA) Assay for Signal transducer and activator of transcription (STAT3) using HepaRG (AID 2283529)
Procedure, shortened: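 Differentiated human HepaRG cells in serum-free induction medium were exposed in duplicate for 48 h to eight half-log concentrations up to 100 uM in 0.5% DMSO. STAT3 mRNA was quantified by TaqMan qRT-PCR, normalized to ACTB, GAPDH and POLR2A, and fitted bidirectionally against DMSO.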

[14] = read-out: solute carrier (SLCO1B1), SLCO1B1 (gene 10599); experiment: LTEA_HepaRG_SLCO1B1: Life Technologies and Expression Analysis (LTEA) Assay for solute carrier (SLCO1B1) using HepaRG (AID 2283530)
Procedure, shortened: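 Differentiated human HepaRG cells were exposed for 48 h in serum-free induction medium to eight half-log concentrations, top 100 uM, in 0.5% DMSO. SLCO1B1 mRNA was measured by qRT-PCR, normalized to ACTB, GAPDH and POLR2A, and fitted bidirectionally against DMSO.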

[15] = read-out: sulfotransferase 2A1 (SULT2A1), SULT2A1 (gene 6822); experiment: LTEA_HepaRG_SULT2A1: Life Technologies and Expression Analysis (LTEA) Assay for sulfotransferase 2A1 (SULT2A1) using HepaRG (AID 2283531)
Procedure, shortened: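 HepaRG human liver cells, 48 h exposure in serum-free induction medium to 8 half-log concentrations topping at 100 µM (0.5% DMSO), duplicate wells. SULT2A1 mRNA measured by TaqMan qRT-PCR, normalized to ACTB/GAPDH/POLR2A; bidirectional fit against DMSO.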

[16] = read-out: Transforming Growth Factor (TGFA), TGFA (gene 7039); experiment: LTEA_HepaRG_TGFA: Life Technologies and Expression Analysis (LTEA) Assay for Transforming Growth Factor (TGFA) using HepaRG (AID 2283532)
Procedure, shortened: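 Differentiated human HepaRG cells, plated 48 h then switched to serum-free induction medium, were exposed in duplicate for 48 h to 8-point half-log series from 100 uM in 0.5% DMSO. TGFA mRNA measured by qRT-PCR, normalized to ACTB/GAPDH/POLR2A, bidirectional fit versus DMSO.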

TIMP1, TIMP1 (gene 7076) = experiment: LTEA_HepaRG_TIMP1: Life Technologies and Expression Analysis (LTEA) Assay for TIMP1 using HepaRG (AID 2283534);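 note: TaqMan qRT-PCR signal normalized to ACTB GAPDH and POLR2A housekeeping genes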
Procedure, shortened: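 Differentiated HepaRG cells exposed 48 h in serum-free induction medium, duplicates, eight half-log concentrations from 100 uM in 0.5% DMSO. TIMP1 mRNA by qRT-PCR normalized to ACTB, GAPDH, POLR2A; bidirectional fitting against DMSO.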

[17] = read-out: Tumor necrosis factor receptor 1 (TNFRSF1A), TNFRSF1A (gene 7132); experiment: LTEA_HepaRG_TNFRSF1A: Life Technologies and Expression Analysis (LTEA) Assay for Tumor necrosis factor receptor 1 (TNFRSF1A) using HepaRG (AID 2283535)
Procedure, shortened: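 Differentiated HepaRG cells in serum-free induction medium, exposed 48 h in duplicate to 8 half-log concentrations up to 100 uM in 0.5% DMSO. TNFRSF1A mRNA by Fluidigm TaqMan qRT-PCR, normalized to ACTB, GAPDH, POLR2A; bidirectional fit.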

[18] = read-out: Transforming Growth Factor (TGFB1), TGFB1 (gene 7040); experiment: LTEA_HepaRG_TGFB1: Life Technologies and Expression Analysis (LTEA) Assay for Transforming Growth Factor (TGFB1) Transporter using HepaRG (AID 2283533)
Procedure, shortened: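 Differentiated HepaRG cells exposed 48 hr in serum-free induction medium to eight half-log concentrations up to 100 uM (0.5% DMSO), duplicate; TGFB1 mRNA by TaqMan qRT-PCR normalised to ACTB, GAPDH, POLR2A; bidirectional fit against DMSO.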

Measured: AC50

Nuclear factor erythroid 2-related factor 2 (Homo sapiens), sequence (Q16236 whole entry, looked up): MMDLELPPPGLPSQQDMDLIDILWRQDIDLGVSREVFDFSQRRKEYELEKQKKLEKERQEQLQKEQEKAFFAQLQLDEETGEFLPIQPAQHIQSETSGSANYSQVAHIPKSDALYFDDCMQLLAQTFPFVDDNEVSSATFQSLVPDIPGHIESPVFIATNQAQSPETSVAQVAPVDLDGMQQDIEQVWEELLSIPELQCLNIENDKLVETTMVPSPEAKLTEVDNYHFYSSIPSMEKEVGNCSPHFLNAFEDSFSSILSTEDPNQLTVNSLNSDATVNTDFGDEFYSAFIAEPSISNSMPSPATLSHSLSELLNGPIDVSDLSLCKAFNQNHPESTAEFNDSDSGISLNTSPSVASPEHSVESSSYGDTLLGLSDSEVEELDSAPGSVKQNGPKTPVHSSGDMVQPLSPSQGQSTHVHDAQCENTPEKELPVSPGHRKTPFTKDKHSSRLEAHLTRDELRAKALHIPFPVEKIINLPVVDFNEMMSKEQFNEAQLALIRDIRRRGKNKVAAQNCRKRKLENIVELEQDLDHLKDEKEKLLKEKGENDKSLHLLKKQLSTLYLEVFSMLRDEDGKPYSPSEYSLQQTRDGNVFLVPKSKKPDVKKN
Nuclear factor NF-kappa-B p105 subunit (Homo sapiens), sequence (P19838 whole entry, looked up): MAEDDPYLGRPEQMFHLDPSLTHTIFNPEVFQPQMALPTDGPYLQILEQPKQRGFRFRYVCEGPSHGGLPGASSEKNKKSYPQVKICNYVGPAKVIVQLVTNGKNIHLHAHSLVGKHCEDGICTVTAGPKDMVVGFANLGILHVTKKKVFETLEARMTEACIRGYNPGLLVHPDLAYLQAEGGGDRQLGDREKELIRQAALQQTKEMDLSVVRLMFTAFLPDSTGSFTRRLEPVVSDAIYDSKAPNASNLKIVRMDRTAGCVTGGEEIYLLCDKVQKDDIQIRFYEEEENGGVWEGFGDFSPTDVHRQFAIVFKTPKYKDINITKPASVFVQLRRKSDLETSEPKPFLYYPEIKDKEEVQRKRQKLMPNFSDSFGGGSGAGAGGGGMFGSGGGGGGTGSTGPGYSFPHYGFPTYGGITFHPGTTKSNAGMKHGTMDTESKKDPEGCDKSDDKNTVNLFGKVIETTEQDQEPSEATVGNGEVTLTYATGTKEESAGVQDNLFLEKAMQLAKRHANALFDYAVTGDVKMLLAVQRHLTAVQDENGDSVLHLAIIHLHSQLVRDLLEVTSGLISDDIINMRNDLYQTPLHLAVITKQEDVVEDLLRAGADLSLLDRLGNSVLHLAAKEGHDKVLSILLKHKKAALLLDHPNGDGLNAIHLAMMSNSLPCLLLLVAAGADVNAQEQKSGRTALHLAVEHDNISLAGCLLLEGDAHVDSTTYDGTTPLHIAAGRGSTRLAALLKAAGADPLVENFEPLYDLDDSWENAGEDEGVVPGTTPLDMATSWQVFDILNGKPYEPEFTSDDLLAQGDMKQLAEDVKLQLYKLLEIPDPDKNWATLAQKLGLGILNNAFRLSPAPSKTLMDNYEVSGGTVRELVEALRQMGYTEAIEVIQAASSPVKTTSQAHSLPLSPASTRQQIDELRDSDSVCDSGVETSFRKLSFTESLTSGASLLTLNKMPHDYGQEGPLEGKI
Signal transducer and activator of transcription 3 (Homo sapiens), sequence (P40763 whole entry, looked up): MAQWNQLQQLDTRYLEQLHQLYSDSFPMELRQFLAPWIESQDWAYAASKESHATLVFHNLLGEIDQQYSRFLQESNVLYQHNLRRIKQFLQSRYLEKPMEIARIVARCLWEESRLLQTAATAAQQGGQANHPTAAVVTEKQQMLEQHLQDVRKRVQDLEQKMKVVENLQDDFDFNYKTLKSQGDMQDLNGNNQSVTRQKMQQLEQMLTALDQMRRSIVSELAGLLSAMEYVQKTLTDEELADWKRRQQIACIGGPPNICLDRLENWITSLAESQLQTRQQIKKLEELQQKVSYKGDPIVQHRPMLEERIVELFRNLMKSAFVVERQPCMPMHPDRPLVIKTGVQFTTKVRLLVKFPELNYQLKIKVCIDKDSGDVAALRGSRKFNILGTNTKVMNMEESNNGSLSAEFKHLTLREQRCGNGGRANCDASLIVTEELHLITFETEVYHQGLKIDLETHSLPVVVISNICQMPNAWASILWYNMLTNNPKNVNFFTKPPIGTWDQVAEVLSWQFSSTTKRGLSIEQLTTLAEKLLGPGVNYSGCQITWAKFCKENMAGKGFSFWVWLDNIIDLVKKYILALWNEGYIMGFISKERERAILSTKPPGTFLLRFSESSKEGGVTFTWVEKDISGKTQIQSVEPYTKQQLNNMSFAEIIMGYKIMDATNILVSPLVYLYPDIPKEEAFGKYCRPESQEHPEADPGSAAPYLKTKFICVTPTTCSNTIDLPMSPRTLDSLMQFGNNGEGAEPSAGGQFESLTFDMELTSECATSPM

CC(=O)OC1CC(C)OC(C)O1 (stereo unspecified)
not listed: [18]
inactive: all other assays above

CCN(CC)CCOc1ccc(C(=C(Cl)c2ccccc2)c2ccccc2)cc1
inactive: [3] | [4] | [6] | [10] | TIMP1, TIMP1 (gene 7076) | [17]
active: [1] 78.8 µM | [2] 28.8 µM | MYC, MYC (gene 4609) 56.1 µM | [5] 77.1 µM | [7] 78.5 µM | [8] 17.1 µM | [9] 42 µM | [11] 77.7 µM | [12] 78.1 µM | [13] 78.6 µM | [14] 13.3 µM | [15] 79.3 µM | [16] 42 µM

CCCCCCC(C=O)=Cc1ccccc1
not listed: [11]
inactive: all other assays above

CCCCC(CC)COC(=O)CCCCCCCC(=O)OCC(CC)CCCC (stereo unspecified)
not listed: [8] | [11] | [18]
inactive: all other assays above

CCCCC(CC)COP(=O)(OCC(CC)CCCC)OCC(CC)CCCC (stereo unspecified)
not listed: [12] | [18]
inactive: all other assays above

C=CCCCCCCCCCCCC
not listed: [18]
inactive: all other assays above

O=C(O)c1[nH]n(-c2ccc(S(=O)(=O)O)cc2)c(=O)c1N=Nc1ccc(S(=O)(=O)O)cc1
inactive: all assays above
